The sample as a whole holds a higher share of hits than the screen did.
NOMO-1 viab – STK33 inhibitor candidate reducing NOMO-1 cell viability. NOMO-1 AML viability, CellTiter-Glo luminescence, 72 h. inhibition, % (concentration not given with the values). 37,000 compounds, 7.5% hits. AID 2330; in the data active = inhibition above about 80%; inconclusive = no clear call, values can overlap the other calls
U2OS ROS induce – cancer cell ROS induction; U2OS ROS induction, H2DCF-DA fluorescence; ROS induction (% of piperlongumine), % at 10 µM; 46,000 compounds, 2% hits; in the data active = ROS induction above about 79%, passing the limit was not always enough; inconclusive = no clear call, values can overlap the other calls;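 note: 0% = DMSO vehicle median and 100% = reference compound median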
PD-1 reversal – activators reversing PD-1 mediated T-cell inhibition; 29,000 tested, under 10 active; activation, % (concentration not given with the values); AID 2316; primary human CD4 T cells, PD-L1 beads, CellTiter-Glo 96 h; call rule not given here;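 note: 0% = median vehicle wells and 100% = positive control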
MITF inhib – inhibitors of MITF. inhibition, % (test concentration not listed). 37,000 compounds, 0.28% hits. TRPM1 promoter luciferase, luminescence, 24 h; in the data active = inhibition above about 85%; inconclusive = no clear call, values can overlap the other calls; inactive = below about 68%;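 note: human melanocyte line stably carrying TRPM1 promoter luciferase reporter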
YB-1 expression – YB-1 expression inhibition; U2OS, qRT-PCR YB-1 vs CDIP delta delta Cp, 16 h; stronger effect = higher value; zero = DMSO, each unit about twofold; 30,000 compounds, 0.37% hits; delta delta Cp (YB-1 minus CDIP) (no concentration beside the values);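 active = delta delta Cp rounded down to an integer at or above 3, about 3 SD of DMSO wells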;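 note: higher means less YB-1 transcript or more CDIP transcript relative to DMSO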
* hit, by the source's call; u = inconclusive; x = no result shown.

SMILES	NOMO-1 viab	U2OS ROS induce	PD-1 reversal	MITF inhib	YB-1 expression
C[C@@H]1CN([C@@H](C)CO)C(=O)c2cc(NC(=O)Nc3ccc(F)cc3)ccc2O[C@H]1CN(C)Cc1ccc(-c2ccccc2)cc1	128*	5	x	13	0.023
Nc1nc(SCC(=O)NCC2CCCO2)[nH]c(=O)c1-c1ccccc1 (configuration not stated)	-14	4	2	3	x
COc1ccc2nc(Nc3nc(C)c(CCC(C)C)c(=O)[nH]3)nc(C)c2c1	66	u	-2	23	x
Cc1ccc2nc(SCc3nc4ccccc4n3C)[nH]c2c1	6	5	0	-63	x
C[C@@H]1CN([C@@H](C)CO)C(=O)c2cc(NC(=O)C3CC3)ccc2O[C@@H]1CN(C)Cc1ccc(C(=O)Nc2ccccc2N)cc1	105*	29	-2	-12	0.3
CCOc1ccccc1C(=O)Oc1c(S(=O)(=O)c2ccc(C)cc2)c(C)nn1-c1ccccc1	103*	x	x	33	x
C[C@@H]1CCCCO[C@@H](CN(C)S(=O)(=O)c2ccccc2)[C@@H](C)CN([C@H](C)CO)C(=O)c2cc(NC(=O)c3ccccc3)ccc2O1	36	132*	x	19	-0.19
Cc1ccc(C(=O)/C=C/Nc2ccc(C(F)(F)F)cc2)cc1	7	-5	1	-57	-0.14
O=C(NO)c1ccc(C(=O)N/N=C/c2ccccc2Br)cc1	x	17	x	x	-1.3
COc1ccc(-n2c(-c3cccc(OC)c3)csc2=NCc2cccnc2)cc1	43	116*	1	54	0.34
CN1CCN(c2ccc(CNS(=O)(=O)c3cccc4nonc34)cc2)CC1	x	-7	x	x	x
C[C@@H]1CN([C@@H](C)CO)C(=O)c2cc(NC(=O)Cc3cn(C)c4ccccc34)ccc2O[C@@H]1CN(C)Cc1ccc(-c2ccccc2)cc1	113*	18	x	16	-0.13
O=C1c2ccccc2C(=O)N1[C@H]1CCN(Cc2ccc(OCCO)cc2)C1	x	42	x	x	-0.3
O=C(CS(=O)c1ccccc1[N+](=O)[O-])Nc1cccc(C(F)(F)F)c1 (configuration not stated)	43	-6	-3	3	x
C[C@H]1CN([C@@H](C)CO)C(=O)c2cc(NC(=O)Nc3ccc(C(F)(F)F)cc3)ccc2O[C@@H]1CN(C)Cc1ccccc1	94*	10	-2	8	0.37
C[C@H](CO)N1C[C@H](C)[C@@H](CN(C)Cc2ccc(-c3ccccc3)cc2)Oc2ccc(NC(=O)Cc3cn(C)c4ccccc34)cc2C1=O	59	199*	-4	24	0.045
C[C@H]1CN([C@@H](C)CO)C(=O)c2cc(NC(=O)Nc3ccc(F)cc3)ccc2O[C@H]1CN(C)Cc1ccccc1	14	-5	x	-4	0.13
O=C(NCCc1ccccc1)Nc1ccc2c(c1)N(Cc1ccccc1)C(=O)c1ccccc1S2	x	-3	x	x	x
COCc1cc(O)c(O)c(O)c1-c1c(COC)cc(O)c(O)c1O	97*	-4	-3	-6	0.38
Cc1cc(C)c(Cn2nc(C(C)(C)C)cc2C(=O)NN2CCOCC2)c(C)c1	25	10	4	2	-0.48
Cc1ccc(N2C(=O)c3ccccc3C2=O)cc1	x	-3	x	x	x
C[C@H](CO)N1C[C@H](C)[C@@H](CN(C)Cc2ccc(Oc3ccccc3)cc2)Oc2c(NS(C)(=O)=O)cccc2C1=O	16	92*	-1	-11	-0.35
CC1(C)CC(=O)c2cc3c(N)c(C(=O)Nc4ccccc4)sc3nc2C1	x	11	x	x	x
Cc1noc(C)c1S(=O)(=O)N(C)C[C@H]1Oc2c(NC(=O)c3ccc(-c4nccs4)cc3)cccc2C(=O)N([C@H](C)CO)C[C@H]1C	-5	106*	1	-14	-0.27
Cc1nc2cc(NC(=O)NCc3ccco3)ccc2n1C	-3	100*	2	-104	x
SMILES	NOMO-1 viab	U2OS ROS induce	PD-1 reversal	MITF inhib	YB-1 expression
O=C(Oc1c(CN2CCOCC2)cc(Cl)c2cccnc12)c1ccccc1Cl	x	-3	x	x	x
NCCNc1ccc([N+](=O)[O-])c(NCCO)c1	7	-1	3	9	x
C[C@H](CO)N1C[C@H](C)[C@H](CN(C)CC2CCCCC2)Oc2ccc(NC(=O)CCCN(C)C)cc2C1=O	-8	0	0	-5	18*
C[C@H](CO)N1C[C@H](C)[C@H](CN(C)Cc2ccc(C(=O)Nc3ccccc3N)cc2)Oc2ccc(NC(=O)C3CC3)cc2C1=O	u	10	-2	-13	-0.09
C[C@H]1CN([C@@H](C)CO)C(=O)Cc2cc(NC(=O)Nc3ccc4c(c3)OCO4)ccc2O[C@H]1CN(C)S(=O)(=O)c1ccc(Cl)cc1	127*	23	x	58	0.29
CC(=O)c1cccc(NC(=O)Nc2nn(Cc3c(F)cccc3Cl)cc2Br)c1	106*	-6	-9	23	x
CCOC(=O)c1sc(SCCS(=O)(=O)c2ccc(Cl)cc2)c2c1CCCC2=O	30	22	0	-8	-0.22
N#Cc1ccc(NC(=O)Cn2ccc([N+](=O)[O-])n2)cc1	35	x	x	-12	x
O=C(O)CCC(=O)Nc1ccc(Cc2ccncc2)cc1	-16	-14	1	-10	8.6*
COc1ccc(C[C@H](N)C(=O)N[C@@H]2[C@@H](CO)OC(n3cnc4c(N(C)C)ncnc43)[C@@H]2O)cc1 (some centres not stated)	108*	-4	x	106*	0.076
Oc1ccc2oc3c(c2c1/C=N/N1CCCCC1)CCCC3	11	4	2	19	-0.11
C[C@@H]1CN([C@H](C)CO)C(=O)c2cc(NC(=O)Nc3ccc(C(F)(F)F)cc3)ccc2O[C@H]1CN(C)Cc1ccc(Cl)c(Cl)c1	123*	-5	-10	1	-0.11
Cn1c(CSc2nc3ccccc3s2)nnc1SCC(=O)NCCO	x	-14	x	x	x
Cc1cc(Br)c2c(c1)C(O)(CC(=O)c1ccc(C)o1)C(=O)N2 (configuration not stated)	u	x	x	13	x
C=C(C)[C@@H]1Cc2c(ccc3c2O[C@H]2COc4cc(OC)c(OC)cc4[C@@]2(O)C3=O)O1	117*	33	-3	66	1.2
C=C[C@@]12COC(=O)C(=C)C1[C@@H](O)[C@H](C(=C)C(=O)OC)[C@@H](OC(=O)C(=C)CO)C2 (some centres not stated)	116*	u	-16	5	-0.032
CCOc1ccc(C(=O)c2oc3ccccc3c2NC(=O)c2cc3ccccc3oc2=O)cc1	24	5	-1	-24	x
